From PubChem BioAssay AID540275 (National Center for Advancing Translational Sciences (NCATS), 2011)
Hit rate of the full screen: of about 320,000 compounds, about 620 (0.19%) were called active. Another 6% or so got no clear call; they are omitted. This is one part of a sample in which actives are shown more often than they occur. Unmarked numbers belong to inactive results. No stated cut-off is given here; in the data, active means activation above about 80%; inconclusive means between about 30% and that limit; inactive means weaker than that.
Further: 0% is about no effect.

What follows are compounds tested against Transient receptor potential cation channel subfamily V member 1 (Homo sapiens) (UniProt Q8NER1) (assay: HTS Assay for Compounds that Act as Agonists of the Vanilloid Receptor 1). Details: TRPV1-expressing cells, Fluo-8 calcium influx, agonist mode; at 8.33 µM; stronger effect = higher value.
Chain of Transient receptor potential cation channel subfamily V member 1 (Homo sapiens) (Q8NER1 whole entry, looked up): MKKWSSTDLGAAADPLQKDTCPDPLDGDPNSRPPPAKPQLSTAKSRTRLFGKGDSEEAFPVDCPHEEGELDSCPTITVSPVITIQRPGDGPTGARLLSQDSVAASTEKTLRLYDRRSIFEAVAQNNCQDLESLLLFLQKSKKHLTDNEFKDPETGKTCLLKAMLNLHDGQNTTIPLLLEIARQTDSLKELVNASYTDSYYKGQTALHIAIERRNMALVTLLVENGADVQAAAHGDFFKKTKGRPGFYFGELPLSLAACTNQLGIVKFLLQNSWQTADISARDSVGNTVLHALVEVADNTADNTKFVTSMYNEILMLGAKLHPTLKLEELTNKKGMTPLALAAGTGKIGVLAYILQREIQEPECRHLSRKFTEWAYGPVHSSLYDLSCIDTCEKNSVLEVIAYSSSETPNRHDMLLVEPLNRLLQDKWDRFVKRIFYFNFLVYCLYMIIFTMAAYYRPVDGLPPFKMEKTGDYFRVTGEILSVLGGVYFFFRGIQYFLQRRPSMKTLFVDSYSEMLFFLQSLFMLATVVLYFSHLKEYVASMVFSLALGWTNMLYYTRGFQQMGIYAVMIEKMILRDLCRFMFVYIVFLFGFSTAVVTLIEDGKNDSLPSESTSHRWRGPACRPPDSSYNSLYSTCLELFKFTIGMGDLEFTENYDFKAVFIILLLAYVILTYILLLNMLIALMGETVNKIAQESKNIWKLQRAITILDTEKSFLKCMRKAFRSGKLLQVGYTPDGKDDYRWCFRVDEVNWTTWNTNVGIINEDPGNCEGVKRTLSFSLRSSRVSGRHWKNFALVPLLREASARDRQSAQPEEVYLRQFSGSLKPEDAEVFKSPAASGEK
Text: The transient receptor potential ion channel, family V, number 1, (TRPV1) is one of the most important molecular transducers of painful stimuli and a potential target for analgesic drug development. Although recent clinical trials with orthosteric antagonists have not produced a successful drug because of a hyperthermia side effect and their tendency to block thermal noxious pain, this ion channel is undeniably well placed in the pain pathway, and the idea of blocking pain signals before they enter the CNS is an excellent concept and of proven efficacy when TRPV1 agonists are used. We propose a new approach involving allosteric modulation to impose an activity-dependent constraint within the context of inflammation and tissue damage that would alter the responsiveness of the channel in a way that an orthosteric vanilloid antagonist cannot achieve. We believe that the allosteric modulator approach has not been explored for this target. The main goal of this proposal is to identify additional, new, potent allosteric modulators of TRPV1 that can be used to investigate TRPV1 function. Our recent report provides evidence of proof of concept, but the compounds are just at the edge of utility in terms of potency. […] The question of whether they can be used as analgesic agents is complex, but if suitable compounds are identified then testing for analgesic properties will be conducted. NIH Chemical Genomics Center [NCGC] NIH Molecular Libraries Probe Centers Network [MLPCN] MLPCN Grant: MH089480-1A1 Assay Submitter (PI): Michael Iadarola, National Institute of Dental and Cranofacial Research
Upon TRPV1 activation in TRPV1 cells, the channel opens and extracellular cations flow through the channel into the cytosol. A calcium binding dye (Fluo-8) becomes fluorescent when bound to calcium. This dye is pre-loaded into cells and is used as a marker for calcium influx. The amount of accumulated calcium is precisely quantified using the FDSS kinetic reader and the calcium dye. For the HTS assay, freshly prepared cells are plated at a density of 2000/well in 3 ul medium in 1536-well plates and cultured overnight at 35.5C. Cells will be loaded with 1 ul of the homogeneous calcium dye (ABD Bioquest) at room temperature for 40 to 90 minutes. Plates will be loaded into the FDSS kinetic reader and a 1 sec / cycle for 10 second baseline signal will be measured. Compound library will then be added with a pintool at 23 nl and measured kinetically for 3 minutes. This portion of the read is considered the agonist portion of the screen. Following the 3 minutes of incubation, an on board pipettor will deliver 1 ul of capsaicin for a final concentration equal to the EC20. Signal will be measured kinetically for an additional 2 minutes. This portion of the read is considered the allosteric enhancer portion of the screen. The FDSS reader has a standard filter set capable of measuring calcium bound Fluo-8 (ex=480 and em=520 nm).
In the case of `Cc1cccc(N2C(=O)c3ccc(C(=O)Nc4cccc(C(=O)O)c4)cc3C2=O)c1`, the activation is reported as -0.654%.
In the case of `CC(NC(=O)COC(=O)c1ccc(Cl)cc1O)c1ccc(F)cc1` (stereo not given), the activation is reported as 96.5% (active).
In the case of `Cc1ccc(C(=O)NCC(c2cccs2)N(C)C)cc1S(=O)(=O)N1CCOCC1` (stereo not given), the activation is reported as 10.3%.
In the case of `Cc1cc(C)n2nc(C(=O)Nc3cccc(S(=O)(=O)N4CCOCC4)c3)nc2n1`, the activation is reported as 0.0473%.
For `COc1ccc(OC)c(/C=C/C(=O)c2ccc3c(c2)OCO3)c1`, the activation was 25.2%.
For `CCCCN(C(=O)c1ccc2ccccc2c1)c1c(N)n(CCCC)c(=O)[nH]c1=O`, the activation was -2.14%.
For `Cc1csc(=O)n1CCC(=O)OCC(=O)NNC(=O)c1ccc(Br)cc1`, the activation was 2.91%.
`CC1(C)O[C@@H]2[C@H](O1)[C@@H](COS(=O)(=O)O)O[C@H]2n1ccc(=O)[nH]c1=O` gave an activation of -5.53%.
`COC(=O)c1cc(Oc2ccc(S(=O)(=O)N3CCOCC3)cc2[N+](=O)[O-])cc(C(=O)OC)c1` was tested, and the activation was -0.765%.
For `CO[C@H]1[C@@H]2C=CO[C@@H](O[C@H]3O[C@@H](CO)[C@H](O)[C@@H](O)[C@@H]3O)[C@@H]2[C@@]2(CO)O[C@@H]12`, the activation was -3.6%.
`COc1cccc(NC(=S)NCCCN2CCOCC2)c1` was tested, and the activation was -6.52%.
`CCCCc1ccc(NS(=O)(=O)c2cccc(C(=O)N3CCCN(C)CC3)c2)cc1` was tested, and the activation was -2.57%.
With `Cc1ccc(C2=NN(C)c3nc4ccccc4n3C2)cc1` the activation was 84.2% (active).
Work on `Cn1cccc1-c1nc2ccccc2n1C` yielded an activation of -1.64%.
Compound `CCOC(=O)[C@@H]1[C@H]2COc3cc(OC)ccc3[C@H]2N2C(=O)N(c3ccc(F)cc3)C(=O)[C@]12C` has an activation of -1.09%.
For `O=C1/C(=C\c2ccsc2)NC(=S)N1c1ccccc1`, the activation was 2.57%.
Work on `COc1ccc(OC)c(/C=N/NC(=O)c2ccc[n+](CC(=O)c3ccccc3)c2)c1` yielded an activation of -2.79%.
`NC(=O)NC(CC(=O)NNC(=O)c1ccccn1)c1ccc(Cl)cc1` (stereo not given) was tested, and the activation was 0.614%.
Compound `Cc1ccc2c(CN3CCN(S(=O)(=O)c4ccccc4C(F)(F)F)CC3)cc(=O)oc2c1` has an activation of 4.46%.
Compound `O=C(NCC(=O)N1CCCCCCC1)c1ccccc1Cl` has an activation of 4.74%.
`CN(CC(=O)Nc1ccc(Cl)cc1)C(=O)c1ccc(COc2ccccc2)cc1` was tested, and the activation was 3.35%.
`CCN(CC(=O)Nc1ccccc1C(F)(F)F)C(=O)C1CCN(C(=O)Nc2ccccc2)CC1` gave an activation of 1.3%.
Work on `CC(C)(C)NC(=O)NCc1ccco1` yielded an activation of 4.24%.
Compound `COc1ccc(C(=O)N2CCN(c3ncccn3)CC2)cc1S(=O)(=O)N1CCOCC1` has an activation of 4.11%.
In the case of `CN(c1ccccc1)S(=O)(=O)c1cccc(NC(=O)Cc2ccc(Cl)cc2)c1`, the activation is reported as 6.78%.
With `COc1ccc2nc(NC(=O)c3ccc(Br)s3)sc2c1` the activation was 97.1% (active).
Work on `C=CCOc1ccc(/C=C/C(=O)OCC(=O)NC(C)c2ccc(F)cc2)cc1` (stereo not given) yielded an activation of 0.454%.
In the case of `CC1CCc2sc(C(=O)NCC(c3ccco3)N3CCCCC3)cc2C1` (stereo not given), the activation is reported as 26.2%.
In the case of `Cc1cccn2c(=O)c3cc(C(=O)NCC4CCCO4)c(=N)n(Cc4ccc(F)cc4)c3nc12` (stereo not given), the activation is reported as 84.1% (active).
With `Cc1ccc(C(=O)OCC(=O)Nc2ccc(Cl)cn2)cc1S(=O)(=O)N1CCOCC1` the activation was 7.43%.
`COc1cc(/C=N/NC(=O)c2ccc(N3CCCC3=O)cc2)ccc1O` was tested, and the activation was 82.8% (active).
`CN(CC(=O)Nc1ccc(Cl)c(C(F)(F)F)c1)C(=O)CCC(=O)c1ccccc1` gave an activation of 17.3%.
Work on `Cc1nc(SCC(=O)NC2CCCCC2C)c(C#N)c(C)c1C` (stereo not given) yielded an activation of 11%.
`CC(C)(C)c1ccc(C(=O)NCCC(=O)NCc2ccco2)cc1` showed an activation of 25%.
Work on `COc1cc(OC)cc(-c2c(-c3cccs3)c3cc(-c4ccc(OC)cc4F)ccc3n2C)c1` yielded an activation of -2.36%.
`COc1cc(OC)c(N2CC(C(=O)Nc3cc(Cl)ccc3N3CCOCC3)CC2=O)cc1Cl` (stereo not given) showed an activation of 1.31%.
`COc1ccc(S(=O)(=O)N2CCOCC2)cc1NC(=O)Cc1coc2cc(C)ccc12` was tested, and the activation was -0.0282%.
Compound `CCCN(CC(=O)NC(=O)NC1CCCCC1)CC(=O)Nc1cc(Cl)ccc1Cl` has an activation of 3.99%.
Work on `CCc1nc(C)ccc1OCC(=O)N(CC)CC` yielded an activation of 2.63%.
`Cc1ccc(O)c(CNc2nc3ccccc3n2C)c1` showed an activation of 1.21%.
With `Cc1csc(NC(=O)C2CCN(S(=O)(=O)c3ccccc3)CC2)n1` the activation was 0.443%.
`CCCCn1c(N)c(N(CCC(C)C)C(=O)COC(=O)c2cccnc2OCC)c(=O)[nH]c1=O` was tested, and the activation was 1.64%.
`Cc1ccsc1/C=C1\SC(N2CCOCC2)=NC1=O` was tested, and the activation was 16.7%.
Work on `CCN(CC)S(=O)(=O)c1ccc(N2CCOCC2)c(NC(=O)C(C)Oc2ccc(F)cc2)c1` (stereo not given) yielded an activation of 25.5%.
With `O=C(NC1CC1)c1ccc(-c2ccccc2)cc1` the activation was 83% (active).
In the case of `O=C(OCC(=O)N1CCN(C(=O)c2ccco2)CC1)c1ccc(Cl)c(Cl)c1`, the activation is reported as 2.6%.
In the case of `COc1cccc(-n2c(SCC(=O)NC3CCS(=O)(=O)C3)nc3ccccc3c2=O)c1` (stereo not given), the activation is reported as -0.844%.
Work on `CCn1c(=O)c(=O)n(CC)c2cc(N3CCCCC3)c(NC(=O)c3ccc(Cl)cc3)cc21` yielded an activation of -4.74%.
In the case of `S=C(NNC(=S)NC1CC2CCC1C2)NC1CC2C=CC1C2` (stereo not given), the activation is reported as 3.31%.
For `Cc1ccc2nc(-c3ccncc3)cc(C(=O)Nc3ccc4c(c3)OCCO4)c2c1`, the activation was -2.26%.
